According to PubChem BioAssay (NCI):
This is part of a sample that, as a whole, favours compounds with a hit. Of some 83,000 tested, about 20% had one in any assay.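 Step 1: grow cells in 96-well plates. Step 2: add test compound at a single concentration. Step 3: incubate 48 h. Step 4: record percent growth.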 The source made the active and inactive calls.

tested on: SK-MEL-28 melanoma; experiment: NCI-60 one-dose screen, 48 h (100 = growth as untreated, 0 = no growth, -100 = all killed); settings: 10 µM unless noted
Description: Growth inhibition of the SK-MEL-28 human tumor cell line is measured as a screen for anti-cancer activity. Cells are grown in 96 well plates and exposed to the test compound for 48 hours. Compounds are tested at a single concentration, which is 10^-5 M for most compounds. The reported endpoint is percent growth (GI% or GIPRCNT), where numbers from 0 - 100% represent growth inhibition, and numbers from -100% - 0 represent cell death. For example, a value of 40 represents 60% growth inhibition. A value of 0 means no net growth occurred over the course of the experiment. A value of -40 indicates 40% of cells at the beginning of the experiment died by the end of the experiment. A value of -100 means all cells are dead at the end of the experiment.
NCI-60 Human Tumor Cell Lines Screen was performed using the standard one-dose NCI protocol, which is described in more detail at https://dtp.cancer.gov/discovery_development/nci-60/default.htm.
Compounds with GIPRCNT values below 10 were considered active. Activity score was based on GIPRCNT using the following formula: […]
Score is 0 for GIPRCNT values of 100 or above, 50 for GIPRCNT values of 0, and 100 for GIPRCNT values of -100.

Row | Compound | growth
1 | C1CCC2(CC1)OOCNCOO2 | 110% (inactive)
2 | Clc1cccc(N2COOC3(OOC2)C2CC4CC(C2)CC3C4)c1 | 114% (inactive)
3 | C=C1C(=O)O[C@H]2[C@H]1CC/C(COC(=O)C(=O)c1cn(Cc3ccccc3)c3ccccc13)=C\CC[C@@]1(C)O[C@@H]21 | -47.1% (active)
4 | CC12CCC3C(C=CC4=C(N)C(=O)CCC43C)C1CCC2=O (stereo not given) | 103% (inactive)
5 | CN[C@@]1(c2ccccc2Cl)CCCC[C@@H]1NCC1CCCO1 (stereo not given in full) | 101% (inactive)
6 | ClCCN(CCCl)c1ccc(/C=N\N=C\c2ccc(N(CCCl)CCCl)cc2)cc1 | 61.3% (inactive)
7 | CN1C(=O)C(=Cc2cn(CCCCCCn3c4ccccc4c(=O)c4ccccc43)c3ccccc23)C(=O)N(C)C1=O | 98% (inactive)
8 | CCCCCC1(CCBr)C(=O)NC(=O)NC1=O | 118% (inactive)
9 | Clc1ccc2nnnn2n1 | 51.9% (inactive)
10 | CC[C@@H]1[C@@H](C)O[C@@](O)([C@@H](C)[C@H](O)[C@H](C)[C@H]2OC(=O)/C=C/C=C/[C@H](C)[C@@H]([C@@H](C)[C@@H](O)[C@H](C)[C@@]3(O)C[C@@H](O[C@H]4C[C@@H](O)[C@H](O)C(C)O4)[C@H](CC)[C@@H](C)O3)OC(=O)/C=C/C=C/[C@@H]2C)C[C@H]1O[C@@H]1C[C@@H](O)[C@H](O)C(C)O1 (stereo not given in full) | -92.1% (active)
11 | CCOC(=O)[C@@H](C)C[C@H](Cc1ccccc1)NC(=O)c1csc([C@@H](C[C@H](C(C)C)N(C)C(=O)[C@@H](NC(=O)[C@H]2C[C@H](O)CCN2C)C(C)C)OC(C)=O)n1 | 51.1% (inactive)
12 | Cc1ccc(C(Cc2ccccc2)NCCO)cc1 (stereo not given) | 61.9% (inactive)
13 | CC(=O)O[C@H]1C(=O)[C@@]2(C)[C@H]([C@H](OC(=O)c3ccccc3)[C@]3(O)C[C@H](OC(=O)[C@H](OC(=O)OC[C@H]4COC(C)(C)O4)[C@@H](NC(=O)c4ccccc4)c4ccccc4)C(C)=C1C3(C)C)[C@]1(OC(C)=O)CO[C@@H]1C[C@@H]2O | 49.7% (inactive)
14 | Nc1nc([Se])c2ncn(C3OC(CO)C(O)C3O)c2n1 (stereo not given) | 98.9% (inactive)
15 | COc1cc2ncnc(Nc3ccc(F)c(Cl)c3)c2cc1OCC(=O)N1CCN(C)CC1 | 102% (inactive)
16 | C[CH2][Sn]([Cl])([Cl])[CH2]C.Oc1ccccc1C=NCCN=Cc1ccccc1O | 124% (inactive)
17 | N#C[Se]CCN1C(=O)c2ccccc2C1=O | 25.9% (inactive)
18 | COc1cc2c(cc1OCCCn1c(-c3ccccn3)nc3ccccc31)N=C[C@@H]1CCCN1C2=O | 5.44% (active)
19 | Clc1cccc(NCOOC2(OOCNc3cccc(Cl)c3)CCCCCC2)c1 | 107% (inactive)
20 | CC1=C(CN)C2=C(C)C3(CC3)[C@@](C)(O)C(=O)C2=C1 | 94.8% (inactive)

Row | Compound | growth
21 | Cc1ccc(C(=O)NCCCOc2ccc(N3C(N)=NC(N)=NC3(C)C)cc2Cl)cc1S(=O)(=O)F | 104% (inactive)
22 | COC(=O)[C@@H](C)C[C@H](Cc1ccccc1)NC(=O)c1csc([C@@H](C[C@H](C(C)C)N(C)C(=O)[C@@H](NC(=O)[C@H]2CCCCN2C)c2ccc(F)cc2)OC(C)=O)n1 | 49.6% (inactive)
23 | CC(=O)O[C@H]1C(=O)[C@@]2(C)[C@H]([C@H](OC(=O)c3ccccc3)[C@]3(O)C[C@H](OC(=O)[C@H](OC(=O)OC[C@@H]4COC(C)(C)O4)[C@@H](NC(=O)c4ccccc4)c4ccccc4)C(C)=C1C3(C)C)[C@]1(OC(C)=O)CO[C@@H]1C[C@@H]2O | 52% (inactive)
24 | Cc1c(C)c([N+](=O)[O-])c(C)c(C)c1[N+](=O)[O-] | 108% (inactive)
25 | O=C(CCCCCCC(=O)Nc1ccc(N(CCCl)CCCl)cc1)NO | 35.3% (inactive)
26 | COC(=O)[C@@H](C)C[C@H](Cc1ccccc1)NC(=O)c1nc([C@@H](C[C@H](C(C)C)N(C)C(=O)[C@@H](NC(=O)[C@H]2CCCCN2C)C(C)C)OC(C)=O)sc1C | 66.1% (inactive)
27 | COc1ccc(S(=O)(=O)N(Cc2ccc3c(c2)C=CC(C)(C)O3)c2ccccc2)cc1OC | 67.9% (inactive)
28 | O=C(CC1(O)C(=O)N(Cc2ccccc2)c2ccc(Cl)cc21)c1ccc(C(=O)NCC2CCC3(CC2)OOC2(CCCCC2)OO3)cc1 (stereo not given) | 58.5% (inactive)
29 | Cc1cccc(N2CCN(C(C)C#N)CC2)c1 (stereo not given) | 114% (inactive)
30 | CN1C(=O)N[C@H]2[C@@H]3NC(=O)c4ccc(Br)n4[C@@H]3C[C@]21O | -34.9% (active)
31 | Cc1ccc(Nc2nc3c(s2)C2=CC[C@@H]4[C@H](CC[C@]5(C)C(=O)CC[C@@H]45)[C@@]2(C)CC3)cc1 | 37.6% (inactive)
32 | CCOC(=O)[C@@H](C)C[C@H](Cc1ccccc1)NC(=O)c1csc([C@@H](C[C@H](C(C)C)N(C)C(=O)[C@@H](NC(=O)[C@H]2CCCCN2C)C(C)(C)C)OC(C)=O)n1 | 51.2% (inactive)
33 | CC[C@H](C)[C@H](NC(=O)[C@H]1CCCCN1C)C(=O)N(C)[C@H](CC(=O)c1nc(C(=O)N[C@@H](Cc2ccccc2)C[C@H](C)C(=O)O)cs1)C(C)C | 81.3% (inactive)
34 | COc1cc(/C=N/C2=C(C#N)C(c3ccco3)c3c(c4cc(C)ccc4oc3=O)O2)cc(OC)c1OC (stereo not given) | 81.7% (inactive)
35 | CCc1ccccc1[C@@H]1C[C@]2(C)CCO[C@@H]2OO1 | 110% (inactive)
36 | Cn1cc(-c2csc(-c3cn(CCCCN4CCCCC4)c4ccc(F)cc34)n2)c2cccnc21 | -78.2% (active)
37 | Cn1cc(-c2csc(-c3cn(CCN4CCOCC4)c4ccccc34)n2)c2cccnc21 | 78.2% (inactive)
38 | C[S+]1C=Cc2ccccc2C1c1ccc(Cl)cc1 (stereo not given) | 103% (inactive)
39 | COc1cc(C=Nc2cccc(C(=O)O)c2)ccc1N(CCCl)CCCl | 103% (inactive)
40 | [Cl][Hg][n]1c(-c2ccco2)nc2ccccc21 | 108% (inactive)
